Measured values: PubChem BioAssay (Tox21)
Active and inactive are the calls of the source. The call rests on the fitted dose curve; in most records, active means well fitted curve in the direction sought with a large enough effect in the repeat runs; inconclusive means weak or mixed curves; inactive means flat fitted curve, though single readings scatter.

Assay: qHTS assay to test for compound auto fluorescence at 590 nm (red) in HEK293 cell free culture (AID 720683)
Conditions: cell-free medium autofluorescence, Ex540/Em590 red; series mostly up to 91.3 µM; fluorescence, % of fluorescent control: at the top concentration
Excerpt: U.S. Tox21 Program National Center for Advancing Translational Sciences [NCATS] NIH Chemical Genomics Center [NCGC] U.S. Environmental Protection Agency [EPA] National Institutes of Environmental Health Sciences [NIEHS] National Toxicology Program [NTP] U.S. Food and Drug Administration [FDA] Tox21 Assay Overview: Compound auto fluorescence often interferes with screening of the compound library against various biological targets and signaling pathways. Some of these compounds may have fluorophoric properties. Such properties may interfere with the assay outputs resulting in false positives and/or negatives. To decrease such complications and ensure the compound activities are relevant in terms of biological response, the Tox21 10K compound library was screened for auto fluorescence. From the fluorophores used as reporter signals in our screening assays, the auto fluorescence equivalencies of compounds against three fluorophores have been evaluated: Triamterene, Fluorescein and Rose Bengal sodium for blue, green and red fluorescence, respectively. The fluorescence intensities were measured using Excitation/Emission wavelengths at 405/460nm, 485/535nm and 540/590nm for blue, green and red labels, respectively. This assay includes the red fluorescence data.
Tox21 Assay Protocol Summary: 5 uL of culture medium (DMEM containing 10% FBS) per well was dispensed into black wall/clear bottom 1536-well plates using a Multidrop Combi Dispenser (ThermoFisher Scientific, Waltham, MA). After 23 nL compound or DMSO vehicle was transferred into assay plate by a pintool work station (Kalypsys, San Diego, CA), fluorescence intensities in the assay plates were measured by an Envision (PerkinElmer, Shelton, CT) plate reader using three labels for measuring blue, green and red fluorescence at […] 460, 535 and 590nm respectively.
On the % scale 0 is the no-effect control and ±100 the full control effect.

SMILES	fluorescence, % of fluorescent control	outcome
N#Cc1c2ccccc2cc2ccccc12	0.0132% (inactive)	–
c1csc(-c2ccc(-c3cccs3)s2)c1	-0.849% (inactive)	–
CCC1COC(Cn2cncn2)(c2ccc(Cl)cc2Cl)O1 (stereo not given)	-0.0302% (inactive)	–
CC1=C2C[C@H]3[C@@H](CC=C4C[C@@H](O)CC[C@@]43C)[C@@H]2CC[C@]12O[C@@H]1C[C@H](C)CN[C@H]1[C@H]2C	-0.104% [at 46 µM] (inactive)	–
C#CC1(O)CCCCC1	0.0097% (inactive)	–
Oc1cccc(Cl)c1Cl	-0.469% (inactive)	–
CCCCN(CCCC)C(=S)S	0.0358% (inactive)	–
c1cc[n+]2c(c1)-c1cccc[n+]1CC2	0.293% [at 46 µM] (inactive)	–
CCC(C)Nc1c([N+](=O)[O-])cc(C(C)(C)C)cc1[N+](=O)[O-] (stereo not given)	-0.033% (inactive)	–
CCCCCCCc1ccc(O)cc1	-0.545% (inactive)	–
O=C(N[C@@H]1N=C(c2ccccc2F)c2cccc3c2N(CC3)C1=O)c1cc2ccccc2[nH]1	0.185% [at 46 µM] (inactive)	–
CC(C)C(Br)C(=O)NC(N)=O (stereo not given)	-0.0669% [at 46 µM] (inactive)	–
N#CSCc1ccccc1	-0.0544% (inactive)	–
[F][Sn]([c]1ccccc1)([c]1ccccc1)[c]1ccccc1	0.0888% (inactive)	–
c1ccc(N=NNc2ccccc2)cc1	–	inactive
CC(Cl)CCl (stereo not given)	-0.467% (inactive)	–
c1ccc2nc(N3CCNCC3)ccc2c1	0.143% [at 46 µM] (inactive)	–
O=[N+]([O-])C(Br)Br	-0.335% (inactive)	–
CCCCCCCCCCCCCCn1cc[n+](C)c1	–	inactive
COc1ccc2c3c1O[C@H]1[C@H](O)CC[C@H]4[C@@H](C2)N(C)CC[C@@]341	-0.708% (inactive)	–

SMILES	fluorescence, % of fluorescent control	outcome
CCN(CC)C(=O)N[C@@H]1C=C2c3cccc4[nH]cc(c34)C[C@@H]2N(C)C1	-0.136% [at 46 µM] (inactive)	–
CCCN	0.285% (inactive)	–
Oc1ccc2[nH]cc(CCCCN3CC=C(c4ccccc4)CC3)c2c1	0.211% [at 46 µM] (inactive)	–
CCn1cc[n+](C)c1 (tested in a mixture with another compound)	-0.109% (inactive)	–
C=C(C)C(=O)[O][Sn]([CH2]CCC)([CH2]CCC)[CH2]CCC	0.22% (inactive)	–
Clc1ccc(C(c2ccc(Cl)cc2)C(Cl)Cl)cc1	–	inactive
O.O.O.O.O.O.O=S(=O)([O-])[O-].[Ni+2]	-0.428% [at 46 µM] (inactive)	–
CO/N=C(/C1=NOCCO1)c1ccccc1Oc1ncnc(Oc2ccccc2Cl)c1F	-0.034% (inactive)	–
CC[C@]1(O)CC[C@H]2[C@@H]3CCC4=CCCC[C@@H]4[C@H]3CC[C@@]21C	-0.292% [at 46 µM] (inactive)	–
OCC(Br)CBr (stereo not given)	-0.154% [at 95.7 µM] (inactive)	–
[O]=[Cr](=[O])([OH])[O][Cr](=[O])(=[O])[OH]	–	inactive
Cc1cc2c3c(c1)C(c1ccccc1)=N[C@@H](NC(=O)c1ccncc1)C(=O)N3CC2	-0.0644% (inactive)	–
Brc1ccc(Oc2ccc(Br)cc2Br)c(Br)c1	0.067% (inactive)	–
CC1(C)[C@H](/C=C2\CCSC2=O)[C@@H]1C(=O)OCc1coc(Cc2ccccc2)c1	0.11% (inactive)	–
O=[N+]([O-])c1ccc(Cl)c(Cl)c1Cl	-0.177% (inactive)	–
COC(=O)c1ccccc1S(=O)(=O)NC(=O)Nc1nc(C)nc(OC)n1	0.0591% (inactive)	–
CC(=O)[O-].CC(=O)[O-].CC(=O)[O-].[Sb+3]	-0.102% [at 3.72 µM] (inactive)	–
N#Cc1sc2c(=O)c3ccccc3c(=O)c=2sc1C#N	-0.49% (inactive)	–
ClC1=C(Cl)[C@]2(Cl)[C@@H]3[C@H]4C[C@H]([C@@H]5O[C@H]45)[C@@H]3[C@@]1(Cl)C2(Cl)Cl	–	inactive
O=C(NC(=O)c1ccccc1Cl)Nc1ccc(OC(F)(F)F)cc1	0.0015% (inactive)	–
